Measured values as given in the supplement of paper PMC4166925.
± gives the standard deviation of the averaged measurements. The full ranking holds about 33,000 sequences; the median of “E-score (dimensionless, -0.5 to 0.5)” is about -0.046, and the highest 2% start at about 0.36. The entries come from a sample that favours the highest values as a whole.

tested on: T1, SpTbr T-box DNA-binding domain (GST fusion); assay: PBM E-score of 8-mer (E-score (dimensionless, -0.5 to 0.5)); Tbr is Tbrain of the sea star Patiria miniata (Pm) or the sea urchin Strongylocentrotus purpuratus (Sp); higher = stronger binding preference; settings: the construct has about 5 more residues each side
T1 sequence: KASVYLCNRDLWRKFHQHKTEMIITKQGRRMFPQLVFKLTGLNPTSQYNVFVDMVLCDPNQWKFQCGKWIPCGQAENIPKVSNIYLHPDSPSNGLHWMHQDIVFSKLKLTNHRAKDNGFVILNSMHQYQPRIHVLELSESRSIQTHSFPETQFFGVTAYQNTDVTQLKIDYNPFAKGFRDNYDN
Description: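 Universal protein-binding microarray (Agilent AMADID 016060, 60-bp probes with a 35-bp variable region) incubated with 200 nM GST-fused Strongylocentrotus purpuratus Tbr T-box DNA-binding domain (residues 362-554) in PBS pH 7.5. Scored for every ungapped 8-mer (given with its reverse complement) as E-score (range -0.5 to 0.5; >0.45 counts as bound) and Z-score of median probe intensity. Two replicate arrays (datasets 1 and 2).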
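Note: protein at 200 nM in PBS on universal double-stranded arrays.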

| Sequence | PBM E-score of 8-mer |
| --- | --- |
| GACACGTA | 0.29 ± 0.0077 |
| CCACTTCG | 0.193 ± 0.017 |
| CTTCACAA | 0.32 ± 0.0058 |
| CCACCTTA | 0.213 ± 0.01 |
| AAATGTGC | 0.151 ± 0.076 |
| GACCTACC | -0.129 ± 0.006 |
| ATACCTGG | 0.0363 ± 0.063 |
| ATGTGAAC | 0.203 ± 0.012 |
| CCTGTGAC | 0.263 ± 0.011 |
| ATCTGCCG | -0.21 ± 0.071 |
| GAAGTGTA | 0.304 ± 0.0081 |
| CACACATG | 0.383 ± 0.021 |
| ATATAGTC | -0.0444 ± 0.027 |
| GTGATCAC | 0.366 ± 0.022 |
| ACCCGAGA | 0.0223 ± 0.0071 |
| AACACCTA | 0.4609 ± 0.0024 |
| ACTCGACA | 0.24 ± 0.029 |
| AACCTTTA | 0.000765 ± 0.041 |
| GGTTATCA | 0.0778 ± 0.034 |
| CAAGTGCG | 0.395 ± 0.02 |
| AATCTTCC | -0.133 ± 0.036 |
| CGTTCGCA | 0.411 ± 0.0075 |
| ACACTCCG | 0.367 ± 0.023 |
| ACATATTC | 0.203 ± 0.049 |
| CGATGGAG | -0.131 ± 0.032 |

| Sequence | PBM E-score of 8-mer |
| --- | --- |
| GTGCGAAA | 0.4765 ± 0.0018 |
| ATTCGCTA | 0.208 ± 0.024 |
| AGTGAGAC | 0.169 ± 0.04 |
| ACACACCT | 0.44741 ± 0.0002 |
| AGCGCGAT | 0.276 ± 0.009 |
| TCTATCAA | -0.141 ± 0.0063 |
| CATGTGTC | 0.3458 ± 0.0021 |
| CTTAGTGA | 0.0752 ± 0.0019 |
| AACACTCG | 0.193 ± 0.0083 |
| TATGTGAA | 0.17 ± 0.07 |
| AAGTGCTG | 0.246 ± 0.04 |
| ACGAGGTA | -0.0678 ± 0.011 |
| GGGTGCGA | 0.4746 ± 0.00052 |
| ACTAGGAT | -0.2518 ± 0.0023 |
| CCTTCACA | 0.404 ± 0.0071 |
| GCAGTGGA | -0.261 ± 0.065 |
| TCTCAAAA | -0.176 ± 0.025 |
| AAGAAGTA | -0.119 ± 0.082 |
| ATTAACAC | 0.45 ± 0.015 |
| ATCGACAA | 0.213 ± 0.0072 |
| AAGCGGTG | -0.1161 ± 0.00078 |
| AGACAGCG | -0.00288 ± 0.048 |
| CGCTCGAC | -0.0351 ± 0.11 |
| CTATCCTA | -0.171 ± 0.0083 |
| CACTTGCG | 0.387 ± 0.026 |

| Sequence | PBM E-score of 8-mer |
| --- | --- |
| GCGCGACA | 0.3438 ± 0.0009 |
| ATGTGTAA | 0.342 ± 0.0099 |
| ACCACCTG | 0.224 ± 0.037 |
| GCTTTACA | 0.0266 ± 0.031 |
| CGTGTGGA | 0.306 ± 0.0073 |
| AATCGCGT | 0.194 ± 0.039 |
| AGTCTACG | -0.209 ± 0.008 |
| GGTGCGAC | 0.452 ± 0.0081 |
| GACCTTAC | -0.286 ± 0.0076 |
| CTCGCGAC | 0.311 ± 0.025 |
| GCGAGAGA | 0.203 ± 0.061 |
| CTTTGCAA | 0.0361 ± 0.021 |
| TGCGCTAA | 0.191 ± 0.035 |
| TACGTTCA | -0.0963 ± 0.066 |
| CATCTGTA | -0.0572 ± 0.038 |
| ACTTTTCT | 0.00466 ± 0.018 |
| AAGGAGGG | -0.0491 ± 0.018 |
| AAAAGTGG | 0.118 ± 0.11 |
| GCACCTCC | 0.396 ± 0.013 |
| CTGATGCA | 0.0385 ± 0.021 |
| CACCTCTG | 0.3929 ± 0.0014 |
| CGGCGTGC | 0.00958 ± 0.15 |
| ATCACATA | 0.251 ± 0.055 |
| CTCCTCTC | 0.0391 ± 0.091 |
| CCTCACGC | 0.322 ± 0.036 |

| Sequence | PBM E-score of 8-mer |
| --- | --- |
| GACCTGCC | 0.0636 ± 0.012 |
| ACCTCACA | 0.41113 ± 4.2e-05 |
| CTGTCACA | 0.358 ± 0.01 |
| ACAACCAT | 0.0868 ± 0.041 |
| AACACGTG | 0.36 ± 0.008 |
| ACTTAATG | -0.1 ± 0.055 |
| CGGTTATA | -0.00559 ± 0.033 |
| GGCACCGA | -0.122 ± 0.1 |
| AGCGAACA | 0.078 ± 0.037 |
| AACGTGTG | 0.4114 ± 0.0041 |
| CCGTGTGC | 0.0129 ± 0.03 |
| CGCGACCG | 0.29 ± 0.031 |
| ACACCTAC | 0.462 ± 0.0061 |
| AGGACTAT | -0.234 ± 0.035 |
| AGGGCTGG | -0.253 ± 0.011 |
| GGTGAACA | -0.0711 ± 0.04 |
| ATCAAATA | -0.182 ± 0.015 |
| GCACGCGC | 0.216 ± 0.095 |
| ATCACCTA | 0.321 ± 0.065 |
| AATGGATC | -0.0632 ± 0.037 |
| AGGCGACC | 0.012 ± 0.083 |
| GAGGACAC | 0.155 ± 0.015 |
| ACACTTAA | 0.336 ± 0.027 |
| AATGTGAT | 0.253 ± 0.0037 |
| TAGTGCGA | 0.4025 ± 0.0017 |

| Sequence | PBM E-score of 8-mer |
| --- | --- |
| GCCCAAGC | -0.24 ± 0.0088 |
| CCCGTTAC | -0.0493 ± 0.068 |
| AACACTTC | 0.407 ± 0.0093 |
| ACTTTCGC | 0.328 ± 0.038 |
| GACGCCCA | -0.0155 ± 0.091 |
| CGATACAG | -0.0251 ± 0.13 |
| GCGTGACC | 0.369 ± 0.004 |
| GATTGTCA | 0.248 ± 0.0068 |
| CGACCATC | 0.0183 ± 0.023 |
| AACGCCTT | 0.367 ± 0.041 |
| AGTGTAAA | 0.338 ± 0.049 |
| CACCTCGA | 0.44517 ± 8.5e-05 |
| CTTCCTCC | -0.204 ± 0.065 |
| AAACAGCT | 0.0803 ± 0.013 |
| AGATGTTC | 0.0355 ± 0.018 |
| ATCTCTCA | 0.171 ± 0.012 |
| TCATTGAA | -0.129 ± 0.0043 |
| CGCACCGC | 0.228 ± 0.031 |
| CGCCTTGA | 0.159 ± 0.083 |
| CGATCACA | 0.396 ± 0.0068 |
| AGACTTTG | -0.0212 ± 0.042 |
| AAAGTGAA | -0.017 ± 0.029 |
| AACACGCT | 0.185 ± 0.073 |
| CGCACGTC | 0.331 ± 0.013 |
| AAGTGTGT | 0.331 ± 0.0059 |

| Sequence | PBM E-score of 8-mer |
| --- | --- |
| AGGTGCGG | 0.429 ± 0.025 |
| ATCTCACG | 0.29 ± 0.012 |
| AACCTTGG | -0.0793 ± 0.032 |
| CTTTCACC | 0.0179 ± 0.03 |
| CAGTTCTC | 0.143 ± 0.053 |
| GCATTCTA | -0.293 ± 0.06 |
| TGTGCGAA | 0.458 ± 0.0092 |
| GCTGACAC | 0.386 ± 0.039 |
| AACCTCCA | -0.135 ± 0.018 |
| GCACGCCA | 0.0542 ± 0.013 |
| TGCTAACA | 0.369 ± 0.022 |
| ACGCGTGC | 0.149 ± 0.066 |
| CGTGCTCA | -0.0222 ± 0.013 |
| AGGGTGTA | 0.307 ± 0.035 |
| CAGCGTGG | -0.111 ± 0.012 |
| AAGGTGGA | -0.0733 ± 0.085 |
| CGTGTCGC | 0.254 ± 0.045 |
| CCGTTCAC | 0.367 ± 0.029 |
| ACTTGATA | 0.108 ± 0.039 |
| TGTGCCAA | 0.364 ± 0.021 |
| GTAGCTTA | -0.0295 ± 0.0053 |
| TAACCCTA | -0.15553 ± 2.1e-05 |
| CTGAAAGC | -0.193 ± 0.033 |
| CGGTGTTA | 0.3373 ± 0.0021 |
| CTGTCACC | 0.396 ± 0.0078 |

| Sequence | PBM E-score of 8-mer |
| --- | --- |
| GGCGTGAC | 0.388 ± 0.0071 |
| GCAGAGAA | -0.328 ± 0.0058 |
| CTAACTAG | 0.0135 ± 0.086 |
| CCAGTCAC | 0.0388 ± 0.0065 |
| AAAGTGAT | 0.205 ± 0.0065 |
| CGCGTGAG | 0.313 ± 0.0063 |
| CGCGAACG | 0.422 ± 0.013 |
| CGTTTCAA | -0.029 ± 0.015 |
| GGCGCTAA | 0.4 ± 0.035 |
| GGGCGTTA | 0.2697 ± 0.0022 |
| TAACCAGA | -0.055 ± 0.015 |
| AACGCAAA | 0.0563 ± 0.092 |
| CGCACCTC | 0.453 ± 0.016 |
| CTTTTTTC | -0.0265 ± 0.039 |
| GCTGTAAC | -0.0609 ± 0.029 |
| ATATTAAA | -0.0775 ± 0.025 |
| CTGTTATA | 0.137 ± 0.071 |
| CTCACACA | 0.438 ± 0.0081 |
| AGGCGTGG | 0.321 ± 0.044 |
| AGAGGTGG | 0.285 ± 0.031 |
| AGTTGTGA | 0.407 ± 0.0049 |
| ACGTGAGG | 0.196 ± 0.024 |
